KB-3-1 cytotox: kills parental KB-3-1 adenocarcinoma cells; KB-3-1 viability, CellTiter-Glo ATP luminescence, 72 h; Potency, µM (series often up to 46.1 µM), actives largely listed as cytotoxic; hit rate 1.4% among 400,000; also: nearly all actives have a fitted effect of over 60% in size
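Viability of parental KB-3-1 cells, measured by CellTiter-Glo luminescence, followed a 72 h incubation at 37 °C with pinned compounds in phenol-red-free DMEM containing 10% FBS.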
SW480 rereplic: induces DNA re-replication in SW480 colon adenocarcinoma cells; Potency, µM (series often up to 46.1 µM), hits mostly activators; hit rate 1.8% among 340,000; SW480 DNA re-replication, Hoechst DNA content imaging, 48 h; also: nearly all actives have a fitted effect of over 55% in size
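Compounds, transferred as 23 nL by pin tool, were incubated with cells for 48 hr; DNA content per nucleus was then quantified by Hoechst staining and fluorescence plate imaging.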
HT1080 IDH1KD tx: HT-1080 IDH1 knockdown cell toxicity (counter line); hit rate 2% among 360,000; Potency, µM (doses to about 46.1 µM), usual class: cytotoxic; HT-1080 IDH1 knockdown viability, ATP luminescence, 48 h
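HT-1080-IDH1KD cells (IDH1 knocked down), 750/well in RPMI with 5% FBS, treated with compound 48 h at 37 degrees C. Viability by CellTiter-Glo luminescence, normalised to DMSO and no-cell wells; concentration-response curves classed.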
KB-V1 cytotox: kills drug-selected multidrug resistant KB-V1 cells. KB-V1 MDR cells viability, CellTiter-Glo, 72 h. Potency, µM (series often up to 46.1 µM), hits mostly cytotoxic. hit rate 3.4% among 400,000. AID 1347076; also: nearly all actives have a fitted effect of over 60% in size
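Cells of the MDR subline KB-V1 are plated, dosed with compound at multiple concentrations, and incubated 72 h at 37 degrees C; CellTiter-Glo is then added and luminescence read after 10 min.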
MCF10A rerep: DNA re-replication induction in MCF 10a cells. MCF 10A DNA re-replication, Hoechst nuclear intensity, 48 h. Potency, µM (highest dose often 46.1 µM), actives largely listed as activators. hit rate 2.9% among 350,000; also: nearly all actives have a fitted effect of over 50% in size
HT1080-NT tox: kills 2HG-producing HT-1080-NT fibrosarcoma cells. hit rate 1.6% among 360,000. HT-1080-NT fibrosarcoma viability, CellTiter-Glo ATP luminescence, 48 h. Potency, µM (highest dose often 46.1 µM), actives largely listed as cytotoxic;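 also: NT is the 2HG producing partner of a matched IDH1 knockdown line; nearly all actives have a fitted effect of over 55% in size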
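Viability of the 2HG-overproducing fibrosarcoma line after 48 hours of compound exposure at 37 degrees C was determined by luminescence with CellTiter-Glo, and concentration-effect curves were then fitted and categorized.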
A number is an active result; – = inactive; ? = inconclusive; · = no result given; [ ] = dose if it differs, or a comment. Rows were chosen to be rich in hits. Some 7.9% of all compounds tested hit in one or more screens of this group. Calls follow the shape of the dose curve; as a rule, active = well fitted curve in the direction sought with a large enough effect; inconclusive = small, poorly fitted or top-dose-only effect, or another doubt; inactive = no such curve, though single readings can be large; an effect the other way counts as inactive or inconclusive.

SMILES	KB-3-1 cytotox	SW480 rereplic	HT1080 IDH1KD tx	KB-V1 cytotox	MCF10A rerep	HT1080-NT tox
CN(CC(=O)Nc1c(Cl)cccc1Cl)CC(=O)N1CCc2ccccc21	–	·	–	?	·	–
COc1ccc(N/N=C(/N=Nc2nc(C)cc(=O)[nH]2)c2ccccc2)cc1	6.5µM	?	3.7µM	?	?	?
Cc1ccc(NC(=O)C2CCCN(c3nnc(C)c4c(C)n(-c5ccccc5)nc34)C2)cc1Cl (stereo not given)	–	·	·	–	·	·
Cc1nnsc1C(=O)Nc1ccc(Cl)cc1	–	–	–	?	–	–
CCn1c(O)c(N=N)c2ccccc21	–	–	–	–	–	–
CCCCC(=O)O[C@]1(C(=O)CO)[C@H](C)C[C@H]2[C@@H]3CCC4=CC(=O)C=C[C@]4(C)[C@@]3(F)[C@@H](O)C[C@@]21C	·	–	·	·	–	·
COc1ccc(-n2c(SCC(=O)NCC3CCCO3)nc3ccccc3c2=O)cc1Cl (stereo not given)	–	·	–	–	·	–
O=C(NC(=S)Nc1ccc(Cl)cn1)C(c1ccccc1)c1ccccc1	18µM	?	–	?	15µM	–
COc1ccc(CNC(=O)c2cnc3ccc(C)cn3c2=O)cc1	–	·	·	?	·	·
COC(=O)Cn1c(=O)c2cccn2c2ccc(F)cc21	–	·	·	–	·	·
COc1ccc2c(c1)c1c(c(=O)n(-c3cccc(C)c3)c(=O)n1CC(=O)NCC1CCCO1)n2C (stereo not given)	–	·	·	–	·	·
COc1ccccc1C1SCCN1S(=O)(=O)c1ccccc1 (stereo not given)	–	·	–	–	·	–
NC(=S)N/N=C/c1ccccc1	–	–	–	–	–	–
Cn1c(CCCOc2ccc(Cl)cc2Cl)nnc1SCC(=O)Nc1ccc(F)c(Cl)c1	–	–	–	–	23µM	?
CCN(CC(=O)Nc1ccccc1C(F)(F)F)C(=O)c1cc(-c2ccccc2)nn1-c1ccccc1	–	–	–	–	10µM	–
O=C1C(Nc2ccccc2)=C/C(=N/S(=O)(=O)c2cccs2)c2ccccc21	?	5.8µM	?	?	3.3µM	?
COc1ccc(NC(=O)Cn2c(=O)n(Cc3ccccc3Cl)c(=O)c3cc(OC)c(OC)cc32)cc1OC	–	·	·	–	·	·
COC(=O)c1ccc(NC(=O)c2ccc(CN3CCOCC3)cc2)cc1	–	–	?	2.59µM	?	?
Clc1ccc(COn2c(-c3ccc(Cl)cc3)nc3ccccc32)cc1	–	?	–	18µM	16µM	–
O=c1cc2oc3cc(O)c(O)cc3c(-c3ccccc3[N+](=O)[O-])c-2cc1O	–	–	21µM	?	–	15µM
CCC(=O)N1CCc2cc(Br)cc(S(=O)(=O)N3CCCC(C(=O)Nc4ccc(OC)cc4OC)C3)c21 (stereo not given)	–	·	·	–	·	·
COC(=O)CC1(C(=O)OC)Oc2ccc(Br)cc2C(=O)N1c1cc(Cl)cc(Cl)c1 (stereo not given)	–	–	–	?	–	?
C[C@@H]1ON(C)[C@H]2C[C@H]3c4cc(-c5cccc(F)c5)ccc4CCN3C(=O)[C@@H]12	–	–[9.22 µM]	–	–	–	–
CCc1ccc2nc(N(CCCN(C)C)C(=O)c3ccc(S(=O)(=O)N4CCc5ccccc5C4)cc3)sc2c1	–	?	13µM	–	?	?
CC(=O)N(C(C)=O)c1nc(-c2ccccc2)cn1/N=C/c1ccccc1	?	–	?	?	11.6µM	?
SMILES	KB-3-1 cytotox	SW480 rereplic	HT1080 IDH1KD tx	KB-V1 cytotox	MCF10A rerep	HT1080-NT tox
CCN1CCCC1CNC(=O)c1cc2c(-c3cccc(OC)c3)nn(C)c2s1 (stereo not given)	–	–	?	–	–	20.6µM
Cc1cccc(-c2ccc3[nH]c4c(c3c2)CCN2C[C@@H]([C@H](C)O)[C@@H](N(C)C(=O)Nc3ccc(F)cc3)C[C@@H]42)c1	?	·	?	–	·	21µM
CCc1ccc(-n2c(C)nc3cc(C(=O)NCCc4ccccc4)ccc32)cc1	–	·	·	–	·	·
Cc1ccccc1NC(=O)CCNC(=O)Cn1ccc2ccccc2c1=O	–	·	·	–	·	·
CN(C)c1cccc(CNC(=O)c2ccc3nc([C@@H]4O[C@H](CO)[C@H](O)[C@H](O)[C@H]4O)[nH]c3c2)c1	–	·	–	–	·	?
C/C(=N\O)c1ccc2c3ccccc3n(C)c2c1	2.59µM	–	–	?	–	–
COc1ccc(-c2cc3nc[nH]c(=O)c3s2)cc1	–	–	–	–	–	–
Cc1cccc(N2CCN(C(=O)CN3CCOc4ccccc43)CC2C)c1 (stereo not given)	–	?	–	–	–	–
COc1cc(/C=N/NC(=O)c2ccc(-c3ccccc3)cc2)cc(OC)c1OC	–	9.2µM	–	–	–	–
CCOc1ccc(OCC(O)CNC2CCN(Cc3ccccc3)CC2)cc1 (stereo not given)	?	?	?	16.4µM	?	?
O=C(Nc1ccc(Br)cc1)c1cc2ccccn2n1	?	–	–	–	–	–
O=C(O)c1ccc(N2N=C(c3ccccc3)CC2c2ccccc2)cc1 (stereo not given)	–	?	–	–	2.3µM	–
CCOc1ccc(-c2cc(C(=O)NCCCn3ccnc3)c3ccccc3n2)cc1	–	–	–	–	0.58µM	–
O=C(COc1ccc(F)cc1)Nc1ccc(OCc2cc(=O)n3ccsc3n2)cc1	–	·	·	–	·	·
COc1ccc(N/C(N)=N/c2nc(C)cc(C)n2)cc1	–	·	–	–	·	–
Fc1ccc(-c2nc3c(Cl)cc(C(F)(F)F)cn3c2Cc2cccc(Cl)c2)cc1	23.1µM	·	–	–	·	–
Clc1cccc(-c2ccc3ncnc(NCc4cccs4)c3c2)c1	–	–[9.22 µM]	·	–	?	·
COc1cc(/C=C/C(=O)OCC(=O)Nc2nnc(-c3ccccc3)o2)cc(OC)c1OC	–	–	–	12µM	?	–
COc1ccc(-c2noc(-c3ccc(N4CCN(c5ccccc5)CC4)c([N+](=O)[O-])c3)n2)cc1	–	·	·	–	·	·
O=C(CCCc1nc(-c2ccccc2)no1)Nc1cc(C(F)(F)F)cc(C(F)(F)F)c1	–	·	·	–	·	·
C=CCn1c(N)c(C(=O)Nc2ccc(C)cc2)sc1=S	–	–	–	18.4µM	–	–
CCOC(=O)N1CCN(C(=O)C2CCCN(S(=O)(=O)c3ccc(F)cc3)C2)CC1 (stereo not given)	–	–	–	–	–	–
CC1(C)CC(=O)C(N=Nc2ccc(F)cc2)=C(O)C1	–	–	–	–	–	–
CCOC(=O)CN(C(=O)Cn1nnc(-c2ccc(C)cc2)n1)C(CC)C(=O)NC1CCCC1 (stereo not given)	–	–	–	4.1µM	–	–
O=C(NCC1CCCO1)c1cc(S(=O)(=O)N2CCOCC2)ccc1Cl (stereo not given)	–	–	–	–	–	–
COc1cc(OC)cc(-c2nc3ccccc3c(=O)n2OC(=O)c2ccccc2C)c1	–	–	?	?	16.4µM	?
COCCNC(=O)CSc1nc2ccccc2c(=O)n1CCCC(=O)NCc1ccccc1	–	–	–	16µM	–	–

Screens from PubChem.
